PubChem BioAssay (Tox21)
Results filed as inconclusive are left out. Active and inactive are the calls of the source. Unless noted, the call rests on the fitted dose curve.

Columns and labels:
[1] = Nuclear factor erythroid 2-related factor 2/antioxidant responsive element (Nrf2/ARE) small molecule agonists: qHTS cell viability counter screen in human keratinocytes (AID 1919968; active means well fitted curve in the direction sought with a large enough effect in the repeat runs; an effect the other way counts as inactive or inconclusive; further: nearly all actives have a fitted effect of over 55% in size)
Summary of the method: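 Measured as CellTiter-Fluor fluorescence, this readout tracks cytotoxicity in the same wells as the ARE-luciferase screen. HaCaT reporter cells (1,500/well) received compounds after a 5 h pre-incubation and were exposed for 23 h.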

[2] = Nuclear factor erythroid 2-related factor 2/antioxidant responsive element (Nrf2/ARE) small molecule agonists: luciferase reporter gene qHTS assay in human keratinocytes (AID 1919969); further: nearly all actives have a fitted effect of over 35% in size
[3] = target: Gonadotropin-releasing hormone receptor (Homo sapiens) (UniProt P30968); assay: Human gonadotropin-releasing hormone receptor (GnRHR) small molecule agonists, calcium flux assay in GnRHR-HEK293 cells (AID 1920063); further: nearly all actives have a fitted effect of over 35% in size
Summary of the method: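 Fluorescence kinetics (480 nm excitation, 540 nm emission; 3 min, 1 s steps) report calcium mobilisation in human GnRHR-HEK293 cells in agonist mode. Dye incubation: 1 h, 37 C.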

[4] = target: KiSS-1 receptor (Homo sapiens) (UniProt Q969F8); assay: Human kisspeptin (KISS1R) small molecule agonists, calcium flux assay in KISS1R-HEK293 cells (AID 1920064; active means well fitted curve in the direction sought with a large enough effect in the repeat runs; an effect the other way counts as inactive or inconclusive)
Summary of the method: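 Measures KISS1R agonism through calcium-sensitive dye fluorescence in stably transfected HEK293 cells, read for 3 min after pin-tool compound delivery; 15-point titrations in triplicate.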

[5] = G protein-coupled receptor (GPCR) small molecule agonists, calcium flux assay: HEK293 wild type cell line counter screen (AID 1920065)
Summary of the method: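 Readout: fluorescence at 480 nm excitation/540 nm emission, sampled at 1 s intervals for 3 min. Cells had been cultured 18 h, then dye-loaded 1 h at 37 C before compound or ATP addition.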

[6] = p53 small molecule agonists, cell-based qHTS assay with human liver microsomes (AID 1963577)
Summary of the method: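 p53RE-bla reporter cells were pre-incubated 5 h at 37 C, then treated with compounds plus human liver microsomes (0.5 mg/mL final) and NADPH (0.5 mg/mL final) for 16 h at 37 C. Beta-lactamase activity was read by LiveBLAzer fluorescence after 2 h at room temperature.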

[7] = p53 small molecule agonists, cell-based qHTS assay with rat liver microsomes (AID 1963578)
Summary of the method: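 p53RE-bla cells were exposed to compounds together with rat liver microsomes (0.5 mg/mL final) and NADPH (0.5 mg/mL final) for 16 h at 37 C, then read by LiveBLAzer beta-lactamase fluorescence after 2 h at room temperature.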

[8] = p53 small molecule agonists, cell-based qHTS assay with human liver microsomes: qHTS cell viability counter screen (AID 1963579); further: nearly all actives have a fitted effect of over 45% in size
Summary of the method: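 p53RE-bla cells (4,000/well) were pre-incubated 5 h at 37 C, then given compounds in DMSO plus human liver microsomes (0.5 mg/mL final) and NADPH (0.5 mg/mL final) for 16 h at 37 C. Viability was read by CellTiter-Glo luminescence.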

[9] = p53 small molecule agonists, cell-based qHTS assay with rat liver microsomes: qHTS cell viability counter screen (AID 1963580); further: nearly all actives have a fitted effect of over 45% in size
Summary of the method: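 Viability is assessed in parallel with the p53 reporter read: HCT-116 p53RE-bla cells receive compounds plus rat microsomes and NADPH (0.5 mg/mL final apiece), incubate 16 h at 37 C, and then CellTiter-Glo luminescence is recorded.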

[10] = p53 small molecule agonists, cell-based qHTS assay: qHTS cell viability counter screen (AID 1963581); further: nearly all actives have a fitted effect of over 45% in size
Summary of the method: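 In the same plates used for the p53 bla reporter, HCT-116 cells given compounds for 16 h at 37 C received CellTiter-Glo; luminescence was recorded 30 min later at room temperature.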

[11] = p53 small molecule agonists, cell-based qHTS assay (AID 1963582; active means well fitted activation curve with a large enough effect in the signal ratio in the repeat runs, not every such curve was filed as active; the % refers to the signal ratio)
Summary of the method: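 Compounds are pin-transferred in DMSO onto p53RE-bla cells and incubated 16 h at 37 C. The B/G FRET beta-lactamase substrate is then applied for 2 h at RT and fluorescence recorded.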

[12] = target: 5-hydroxytryptamine receptor 2A (Homo sapiens) (UniProt P28223); assay: 5-hydroxytryptamine receptor 2A (HTR2A) small molecule antagonists, cell-based qHTS assay (AID 1963586); further: nearly all actives have a fitted effect of over 45% in size
Summary of the method: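 Antagonist-mode intracellular calcium assay: DOI (4 nM) added after 5 min compound pre-incubation at room temperature to dye-loaded HTR2A-CHO cells. Fluorescence followed for 3 min, sampled every second.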

[13] = target: 5-hydroxytryptamine receptor 2A (Homo sapiens) (UniProt P28223); assay: 5-hydroxytryptamine receptor 2A (HTR2A) small molecule agonists, cell-based qHTS assay (AID 1963587); further: nearly all actives have a fitted effect of over 30% in size
Summary of the method: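 CHO cells stably expressing human HTR2A, plated 18 h, loaded with calcium dye 1 h at 37 C. Agonist mode: compounds added and intracellular calcium fluorescence recorded kinetically for 2 min at 1 sec intervals.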

[14] = target: Muscarinic acetylcholine receptor M1 (Homo sapiens) (UniProt P11229); assay: Cholinergic receptor muscarinic 1 (CHRM1) small molecule antagonists, cell-based qHTS assay (AID 1963588); further: nearly all actives have a fitted effect of over 40% in size
Summary of the method: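 CHRM1-CHO calcium-flux assay, antagonist mode. Cells were seeded 18 h, dye-loaded 1 h at 37 C and given compound for 5 min at RT, then acetylcholine was added at 50nM. FDSS fluorescence was read 3 min; 15 concentrations, three runs.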

[15] = target: Muscarinic acetylcholine receptor M1 (Homo sapiens) (UniProt P11229); assay: Cholinergic receptor muscarinic 1 (CHRM1) small molecule agonists, cell-based qHTS assay (AID 1963589); further: nearly all actives have a fitted effect of over 35% in size
Summary of the method: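 Each compound was tested at 15 concentrations across three independent runs on dye-loaded CHO cells stably expressing human CHRM1, reading intracellular calcium fluorescence kinetically at 1 sec intervals.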

[16] = cAMP Responsive Elements (CRE) small molecule agonists, cell-based qHTS assay (AID 1963590)
Summary of the method: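 Cell line: CRE-bla HEK 293T; medium DMEM/10% dialyzed FBS/0.1 mM NEAA/1 mM pyruvate/25 mM HEPES; 3 h compound exposure; beta-lactamase FRET readout after 2 h substrate loading at RT.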

[17] = cAMP Responsive Elements (CRE) small molecule antagonists, cell-based qHTS assay (AID 1963591; active means well fitted inhibition curve with a large enough effect in the signal ratio in the repeat runs, not every such curve was filed as active; the % refers to the signal ratio)
Summary of the method: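 Inhibition of NKH477-driven (0.25 uM final) CRE-beta-lactamase signal in HEK293T cells, 3 h compound exposure at 37 °C, detected by FRET substrate fluorescence.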

[18] = target: Beta-2 adrenergic receptor (Homo sapiens) (UniProt P07550); assay: Adrenergic beta2 receptor (ADRB2) small molecule antagonists, cell-based qHTS assay (AID 1963592); further: series mostly up to about 92 µM; nearly all actives have a fitted effect of over 50% in size
Summary of the method: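 Cells (CHO, stable ADRB2 overexpression) incubated 18-20hr at 37C; compounds added from DMSO; agonist mix (1nM isoproterenol, 100uM IBMX, 25uM Ro-20-1724) added; 0.5hr RT; d2-cAMP and anti-cAMP-cryptate added; 1hr RT; 665/615 nm read.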

[19] = target: D(2) dopamine receptor (Homo sapiens) (UniProt P14416); assay: Dopamine D2 receptor (DRD2) small molecule agonists, cell-based qHTS assay (AID 1963594); further: nearly all actives have a fitted effect of over 35% in size
Summary of the method: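 HEK293 cells stably expressing human DRD2, pre-treated with PDE inhibitor Ro20-1724 (0.1 mM final) and compound 10 min at room temperature, then stimulated with NKH477 (200nM […]) for 30 min. cAMP read by HTRF (665/620 nm).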

[20] = target: D(2) dopamine receptor (Homo sapiens) (UniProt P14416); assay: Dopamine D2 receptor (DRD2) small molecule antagonists, cell-based qHTS assay (AID 1963595; active means well fitted inhibition curve with a large enough effect in the signal ratio in the repeat runs, with a control signal flat; the % refers to the signal ratio)
Summary of the method: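 HEK293 cells stably expressing DRD2 were preincubated with 0.1 mM Ro20-1724, then with compound for 10 min at room temperature. Cells were stimulated with 200 nM NKH477 plus 12 nM quinpirole for 30 min, and cAMP was read by HTRF.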

Measured: Potency

D(2) dopamine receptor (Homo sapiens), sequence (P14416 whole entry, looked up): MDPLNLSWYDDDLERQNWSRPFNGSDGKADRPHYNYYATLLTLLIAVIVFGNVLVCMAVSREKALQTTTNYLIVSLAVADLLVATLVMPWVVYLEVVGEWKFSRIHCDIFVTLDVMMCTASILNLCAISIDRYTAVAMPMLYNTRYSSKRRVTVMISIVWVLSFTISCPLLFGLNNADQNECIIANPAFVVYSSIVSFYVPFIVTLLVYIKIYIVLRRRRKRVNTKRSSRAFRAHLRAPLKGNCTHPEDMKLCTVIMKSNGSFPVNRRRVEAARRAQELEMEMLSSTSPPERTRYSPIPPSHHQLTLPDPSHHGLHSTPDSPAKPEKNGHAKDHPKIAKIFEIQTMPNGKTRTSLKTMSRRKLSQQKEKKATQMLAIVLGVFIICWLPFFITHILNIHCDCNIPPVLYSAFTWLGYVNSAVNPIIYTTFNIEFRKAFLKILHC
5-hydroxytryptamine receptor 2A (Homo sapiens), sequence (P28223 whole entry, looked up): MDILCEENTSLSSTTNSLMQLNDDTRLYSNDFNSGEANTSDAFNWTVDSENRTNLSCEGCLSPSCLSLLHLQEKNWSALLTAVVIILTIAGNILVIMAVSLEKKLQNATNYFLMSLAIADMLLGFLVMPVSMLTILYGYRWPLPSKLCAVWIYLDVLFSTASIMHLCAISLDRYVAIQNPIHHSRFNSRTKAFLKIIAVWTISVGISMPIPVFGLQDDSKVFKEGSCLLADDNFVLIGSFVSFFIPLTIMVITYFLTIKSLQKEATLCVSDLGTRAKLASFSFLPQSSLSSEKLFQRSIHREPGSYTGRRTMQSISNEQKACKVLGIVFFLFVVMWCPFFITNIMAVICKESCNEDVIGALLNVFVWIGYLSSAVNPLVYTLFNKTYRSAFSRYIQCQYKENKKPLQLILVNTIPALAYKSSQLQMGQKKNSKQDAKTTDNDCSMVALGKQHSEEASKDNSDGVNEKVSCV
Gonadotropin-releasing hormone receptor (Homo sapiens), sequence (P30968 whole entry, looked up): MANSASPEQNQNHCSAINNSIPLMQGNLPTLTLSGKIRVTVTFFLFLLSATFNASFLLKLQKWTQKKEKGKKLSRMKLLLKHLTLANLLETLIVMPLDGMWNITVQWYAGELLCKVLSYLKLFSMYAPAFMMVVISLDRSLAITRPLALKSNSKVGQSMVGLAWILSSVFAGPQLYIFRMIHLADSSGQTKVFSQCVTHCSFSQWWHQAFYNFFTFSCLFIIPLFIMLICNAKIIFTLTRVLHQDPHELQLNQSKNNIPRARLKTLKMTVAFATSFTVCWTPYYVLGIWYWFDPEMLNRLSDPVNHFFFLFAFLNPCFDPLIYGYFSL
KiSS-1 receptor (Homo sapiens), sequence (Q969F8 whole entry, looked up): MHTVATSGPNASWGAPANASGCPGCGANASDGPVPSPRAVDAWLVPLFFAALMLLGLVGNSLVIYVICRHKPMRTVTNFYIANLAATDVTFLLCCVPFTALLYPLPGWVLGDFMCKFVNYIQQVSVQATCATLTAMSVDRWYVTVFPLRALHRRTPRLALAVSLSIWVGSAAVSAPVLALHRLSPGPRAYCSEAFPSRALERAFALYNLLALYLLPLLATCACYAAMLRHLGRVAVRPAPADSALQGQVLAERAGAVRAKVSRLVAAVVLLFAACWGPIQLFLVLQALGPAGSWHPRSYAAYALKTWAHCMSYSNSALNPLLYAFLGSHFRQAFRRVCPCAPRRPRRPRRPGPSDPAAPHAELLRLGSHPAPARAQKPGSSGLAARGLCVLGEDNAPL
Muscarinic acetylcholine receptor M1 (Homo sapiens), sequence (P11229 whole entry, looked up): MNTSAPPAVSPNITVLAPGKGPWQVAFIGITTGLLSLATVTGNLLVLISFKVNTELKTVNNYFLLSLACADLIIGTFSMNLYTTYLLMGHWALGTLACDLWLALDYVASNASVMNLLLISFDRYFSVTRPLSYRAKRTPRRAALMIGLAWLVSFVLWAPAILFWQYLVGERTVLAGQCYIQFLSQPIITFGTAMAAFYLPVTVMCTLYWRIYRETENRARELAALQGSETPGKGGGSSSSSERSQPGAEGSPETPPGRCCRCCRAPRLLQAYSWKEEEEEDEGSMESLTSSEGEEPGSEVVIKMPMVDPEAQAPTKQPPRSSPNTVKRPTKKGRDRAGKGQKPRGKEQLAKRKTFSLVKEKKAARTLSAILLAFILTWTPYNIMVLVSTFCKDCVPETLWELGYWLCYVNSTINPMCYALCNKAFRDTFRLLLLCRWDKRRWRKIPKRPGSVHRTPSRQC
Beta-2 adrenergic receptor (Homo sapiens), sequence (P07550 whole entry, looked up): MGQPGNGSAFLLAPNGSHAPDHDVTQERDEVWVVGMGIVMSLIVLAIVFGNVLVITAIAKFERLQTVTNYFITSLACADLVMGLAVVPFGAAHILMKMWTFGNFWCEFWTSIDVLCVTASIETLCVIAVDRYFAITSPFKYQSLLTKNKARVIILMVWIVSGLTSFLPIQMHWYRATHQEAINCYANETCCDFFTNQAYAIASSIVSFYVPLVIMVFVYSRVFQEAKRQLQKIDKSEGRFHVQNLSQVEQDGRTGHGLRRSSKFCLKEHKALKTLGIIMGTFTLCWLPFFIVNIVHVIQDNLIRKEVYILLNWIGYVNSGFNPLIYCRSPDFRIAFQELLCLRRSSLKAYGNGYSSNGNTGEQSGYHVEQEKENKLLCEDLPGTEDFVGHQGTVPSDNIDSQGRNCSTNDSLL

C/C=C/C(=O)C1=C(C)C=CCC1(C)C
inactive: [1] | [2] | [3] | [4] | [5] | [6] | [7] | [8] | [9] | [10] | [11] | [12] | [13] | [14] | [15] | [16] | [17] | [18] | [19] | [20]

C/C(=N\O)[C@@H](C)NCC(C)(C)CN[C@H](C)/C(C)=N/O
inactive: [1] | [2] | [3] | [4] | [5] | [6] | [7] | [8] | [9] | [10] | [11] | [12] | [13] | [14] | [15] | [16] | [17] | [18] | [19] | [20]

Nc1ccc(Oc2ccc(Cl)cc2)cc1
inactive: [1] | [2] | [3] | [4] | [5] | [6] | [7] | [8] | [9] | [10] | [11] | [12] | [13] | [14] | [15] | [16] | [17] | [18] | [19] | [20]

CO[Si](CCCOCC1CO1)(OC)OC (stereo not given)
inactive: [1] | [2] | [3] | [4] | [5] | [6] | [7] | [8] | [9] | [10] | [11] | [12] | [13] | [14] | [15] | [16] | [17] | [18] | [19] | [20]

C=C(C)C(=O)NCCC[N+](C)(C)C
inactive: [1] | [2] | [3] | [4] | [5] | [6] | [7] | [8] | [9] | [10] | [11] | [12] | [13] | [14] | [15] | [16] | [17] | [18] | [19] | [20]

NC(=O)Cc1cccc(C(=O)c2ccccc2)c1N
inactive: [1] | [2] | [3] | [4] | [5] | [6] | [7] | [8] | [9] | [10] | [11] | [12] | [13] | [14] | [15] | [16] | [17] | [18] | [19] | [20]
